# The supplement of paper PMC10849652
# About 7,900 targets were measured; listed, in parts, are those with a hit and a random draw of the rest. About 0.6% of all pairs of compound and target were hits. A number with no mark means an inactive call.
# Experiments:
# Experiment in all cases: log2 fold change, soluble protein after heating vs DMSO (PISA); higher = thermal stabilisation; K562 cells, 10 uM, 30 min; active = over 0.2 and 3.5 SD of the protein, either way, in both replicates (recomputed)
# YAE1 = YAE1 (UniProt Q9NRH1)
# Procedure, shortened: (§1)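 Thermal stability values are relative to control samples and come from duplicates. They are expressed as log2 fold changes. For measurement, K562 cells (2×10^6 cells/mL) received 10 μM compound for 30 min, and aliquots were heated for 3 min over 48°C-58°C, pooled, and extracted at 4°C in PBS with 0.5% NP-40. Soluble protein, the supernatant after 21,000xg for 90 min, was quantified by TMTpro 16plex LC-MS/MS with equalised channel sums.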
# YBX1 [1] = biological target: YBX1 (UniProt P67809)
# Procedure, shortened: as §1
# YES1 = YES1 (UniProt P07947)
# Procedure, shortened: as §1
# YIPF4 = YIPF4 (UniProt Q9BSR8)
# Procedure, shortened: as §1
# YIPF5 isoform 3 = YIPF5 isoform 3 (UniProt Q969M3)
# Procedure, shortened: as §1
# YIPF6 = YIPF6 (UniProt Q96EC8)
# Procedure, shortened: as §1
# YLPM1 = YLPM1 (UniProt P49750)
# Procedure, shortened: as §1
# YOD1 = YOD1 (UniProt Q5VVQ6)
# Procedure, shortened: as §1
# YPEL5 = YPEL5 (UniProt P62699)
# Procedure, shortened: as §1
# YWHAB = YWHAB (UniProt P31946)
# Procedure, shortened: as §1
# YWHAQ = YWHAQ (UniProt P27348)
# Procedure, shortened: as §1
# YWHAZ [2] = biological target: YWHAZ (UniProt E7ESK7)
# Procedure, shortened: as §1
# YWHAZ [3] = biological target: YWHAZ (UniProt P63104)
# Procedure, shortened: as §1
# YY1 = YY1 (UniProt P25490)
# Procedure, shortened: as §1
# ZADH2 = ZADH2 (UniProt Q8N4Q0)
# Procedure, shortened: as §1
# ZBTB17 isoform 2 = ZBTB17 isoform 2 (UniProt Q13105)
# Procedure, shortened: as §1
# ZBTB21 = ZBTB21 (UniProt Q9ULJ3)
# Procedure, shortened: as §1
# ZC3H18 = ZC3H18 (UniProt Q86VM9)
# Procedure, shortened: as §1
# ZBTB43 = ZBTB43 (UniProt O43298)
# Procedure, shortened: as §1
# YBX1 [4] = biological target: YBX1 (UniProt C9J5V9)
# Procedure, shortened: as §1
# YPEL5, sequence (P62699 whole entry, looked up): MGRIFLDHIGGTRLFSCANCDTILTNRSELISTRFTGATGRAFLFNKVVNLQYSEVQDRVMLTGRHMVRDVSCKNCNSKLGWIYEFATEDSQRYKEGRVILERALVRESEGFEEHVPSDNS
# ZC3H18, sequence (Q86VM9 whole entry, looked up): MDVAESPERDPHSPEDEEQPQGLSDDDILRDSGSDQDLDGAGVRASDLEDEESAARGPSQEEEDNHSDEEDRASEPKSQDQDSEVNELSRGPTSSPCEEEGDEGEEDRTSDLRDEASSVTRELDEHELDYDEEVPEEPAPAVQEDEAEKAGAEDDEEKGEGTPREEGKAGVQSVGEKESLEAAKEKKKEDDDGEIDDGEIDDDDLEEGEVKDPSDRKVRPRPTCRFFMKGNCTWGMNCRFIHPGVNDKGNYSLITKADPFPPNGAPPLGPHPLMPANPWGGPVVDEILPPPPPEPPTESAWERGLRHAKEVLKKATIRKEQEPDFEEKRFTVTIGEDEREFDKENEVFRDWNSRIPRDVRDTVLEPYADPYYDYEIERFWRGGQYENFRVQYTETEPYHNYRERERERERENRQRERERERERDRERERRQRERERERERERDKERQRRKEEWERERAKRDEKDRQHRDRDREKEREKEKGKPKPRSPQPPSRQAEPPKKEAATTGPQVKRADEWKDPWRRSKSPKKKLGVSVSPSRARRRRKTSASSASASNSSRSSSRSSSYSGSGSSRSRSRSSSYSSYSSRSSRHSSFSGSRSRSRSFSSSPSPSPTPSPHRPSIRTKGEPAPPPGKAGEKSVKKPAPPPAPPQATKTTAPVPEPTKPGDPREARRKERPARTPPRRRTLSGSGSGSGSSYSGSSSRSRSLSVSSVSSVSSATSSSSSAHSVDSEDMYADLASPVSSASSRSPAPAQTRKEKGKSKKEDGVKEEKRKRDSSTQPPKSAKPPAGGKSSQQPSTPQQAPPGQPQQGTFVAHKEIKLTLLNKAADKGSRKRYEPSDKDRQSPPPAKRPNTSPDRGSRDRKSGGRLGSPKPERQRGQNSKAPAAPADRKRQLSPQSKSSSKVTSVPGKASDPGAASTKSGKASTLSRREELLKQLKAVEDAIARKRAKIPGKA
# ZBTB17 isoform 2, sequence (Q13105 whole entry, looked up, canonical isoform): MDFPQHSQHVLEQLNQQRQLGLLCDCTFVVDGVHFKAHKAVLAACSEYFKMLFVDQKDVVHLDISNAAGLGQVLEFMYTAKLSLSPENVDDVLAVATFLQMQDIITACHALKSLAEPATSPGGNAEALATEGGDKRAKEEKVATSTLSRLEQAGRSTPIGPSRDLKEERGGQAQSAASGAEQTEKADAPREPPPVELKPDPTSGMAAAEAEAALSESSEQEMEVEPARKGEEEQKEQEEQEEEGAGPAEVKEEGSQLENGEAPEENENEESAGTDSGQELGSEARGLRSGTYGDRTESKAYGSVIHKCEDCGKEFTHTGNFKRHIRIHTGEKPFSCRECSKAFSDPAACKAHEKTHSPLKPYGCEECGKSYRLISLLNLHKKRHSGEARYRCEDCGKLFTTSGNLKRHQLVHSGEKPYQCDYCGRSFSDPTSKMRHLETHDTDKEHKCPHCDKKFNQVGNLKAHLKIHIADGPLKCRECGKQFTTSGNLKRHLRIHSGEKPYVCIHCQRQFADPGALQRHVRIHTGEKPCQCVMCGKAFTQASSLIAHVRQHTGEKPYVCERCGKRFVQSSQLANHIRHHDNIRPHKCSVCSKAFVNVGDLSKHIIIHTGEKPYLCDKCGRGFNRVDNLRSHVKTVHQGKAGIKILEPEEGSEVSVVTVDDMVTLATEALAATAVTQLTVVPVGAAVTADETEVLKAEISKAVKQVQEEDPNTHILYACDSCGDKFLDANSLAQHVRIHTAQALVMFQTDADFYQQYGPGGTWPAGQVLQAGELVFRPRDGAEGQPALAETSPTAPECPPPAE
# YAE1, sequence (Q9NRH1 whole entry, looked up): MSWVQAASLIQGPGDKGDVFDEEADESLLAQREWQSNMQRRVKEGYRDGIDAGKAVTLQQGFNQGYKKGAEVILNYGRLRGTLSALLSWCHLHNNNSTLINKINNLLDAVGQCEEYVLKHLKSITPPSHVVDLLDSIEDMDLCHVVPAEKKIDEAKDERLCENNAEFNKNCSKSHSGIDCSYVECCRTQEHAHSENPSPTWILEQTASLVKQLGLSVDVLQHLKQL
# YIPF4, sequence (Q9BSR8 whole entry, looked up): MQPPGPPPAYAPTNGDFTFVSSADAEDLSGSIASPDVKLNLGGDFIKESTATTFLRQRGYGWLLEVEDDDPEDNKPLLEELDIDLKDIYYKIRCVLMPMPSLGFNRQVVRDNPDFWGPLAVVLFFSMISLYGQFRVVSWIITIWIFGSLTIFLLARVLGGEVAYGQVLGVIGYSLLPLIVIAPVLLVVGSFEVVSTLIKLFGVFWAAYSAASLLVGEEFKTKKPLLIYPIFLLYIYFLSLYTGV
# ZADH2, sequence (Q8N4Q0 whole entry, looked up): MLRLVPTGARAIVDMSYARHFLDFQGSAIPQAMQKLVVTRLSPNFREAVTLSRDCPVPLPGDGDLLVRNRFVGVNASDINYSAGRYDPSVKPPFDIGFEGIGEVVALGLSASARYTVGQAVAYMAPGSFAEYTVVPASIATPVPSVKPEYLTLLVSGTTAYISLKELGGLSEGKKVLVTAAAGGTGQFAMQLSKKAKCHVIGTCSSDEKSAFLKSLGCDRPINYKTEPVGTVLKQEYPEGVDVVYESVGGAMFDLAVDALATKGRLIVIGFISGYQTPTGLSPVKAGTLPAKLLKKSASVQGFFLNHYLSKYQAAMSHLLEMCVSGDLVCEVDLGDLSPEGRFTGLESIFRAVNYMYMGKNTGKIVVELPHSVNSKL
# ZBTB43, sequence (O43298 whole entry, looked up): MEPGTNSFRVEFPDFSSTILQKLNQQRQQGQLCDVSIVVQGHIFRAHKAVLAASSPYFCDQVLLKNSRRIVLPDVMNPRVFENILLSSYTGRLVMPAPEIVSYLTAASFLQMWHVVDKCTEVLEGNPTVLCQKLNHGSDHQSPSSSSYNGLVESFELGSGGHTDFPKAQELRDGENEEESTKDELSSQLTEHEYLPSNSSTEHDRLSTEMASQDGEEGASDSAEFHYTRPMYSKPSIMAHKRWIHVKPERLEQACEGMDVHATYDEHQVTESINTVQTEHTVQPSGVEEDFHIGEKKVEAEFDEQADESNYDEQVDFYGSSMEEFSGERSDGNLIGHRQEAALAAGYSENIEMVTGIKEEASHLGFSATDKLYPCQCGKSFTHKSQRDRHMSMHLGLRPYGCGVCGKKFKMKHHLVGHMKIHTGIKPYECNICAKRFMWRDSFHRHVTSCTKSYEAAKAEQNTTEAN
# YBX1 (UniProt P67809), sequence (P67809 whole entry, looked up): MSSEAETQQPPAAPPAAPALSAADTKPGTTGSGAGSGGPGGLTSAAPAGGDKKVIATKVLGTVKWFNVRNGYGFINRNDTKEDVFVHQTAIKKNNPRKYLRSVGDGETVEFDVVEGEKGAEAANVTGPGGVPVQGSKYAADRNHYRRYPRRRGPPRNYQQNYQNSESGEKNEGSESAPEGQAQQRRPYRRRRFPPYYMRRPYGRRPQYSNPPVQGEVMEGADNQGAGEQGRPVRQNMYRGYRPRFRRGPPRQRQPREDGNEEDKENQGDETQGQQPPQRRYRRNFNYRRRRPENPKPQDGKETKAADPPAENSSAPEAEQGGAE
# YOD1, sequence (Q5VVQ6 whole entry, looked up): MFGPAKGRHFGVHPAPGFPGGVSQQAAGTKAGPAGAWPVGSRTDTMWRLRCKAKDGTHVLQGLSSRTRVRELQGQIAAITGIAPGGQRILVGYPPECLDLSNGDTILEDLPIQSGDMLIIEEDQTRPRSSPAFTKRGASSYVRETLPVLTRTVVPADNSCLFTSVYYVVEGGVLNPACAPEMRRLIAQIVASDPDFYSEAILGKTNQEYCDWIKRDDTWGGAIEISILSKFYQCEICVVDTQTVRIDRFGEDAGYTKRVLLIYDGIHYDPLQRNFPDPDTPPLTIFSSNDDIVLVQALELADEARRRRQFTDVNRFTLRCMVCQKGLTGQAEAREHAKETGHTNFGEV
# YIPF5 isoform 3, sequence (Q969M3 whole entry, looked up, canonical isoform): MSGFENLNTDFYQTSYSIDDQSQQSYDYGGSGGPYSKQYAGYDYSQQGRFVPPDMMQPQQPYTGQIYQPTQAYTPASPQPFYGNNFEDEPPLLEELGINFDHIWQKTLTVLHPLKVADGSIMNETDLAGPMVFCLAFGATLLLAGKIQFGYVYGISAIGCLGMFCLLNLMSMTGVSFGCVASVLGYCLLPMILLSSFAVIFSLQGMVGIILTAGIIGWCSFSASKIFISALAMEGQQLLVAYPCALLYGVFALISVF
# YIPF6, sequence (Q96EC8 whole entry, looked up): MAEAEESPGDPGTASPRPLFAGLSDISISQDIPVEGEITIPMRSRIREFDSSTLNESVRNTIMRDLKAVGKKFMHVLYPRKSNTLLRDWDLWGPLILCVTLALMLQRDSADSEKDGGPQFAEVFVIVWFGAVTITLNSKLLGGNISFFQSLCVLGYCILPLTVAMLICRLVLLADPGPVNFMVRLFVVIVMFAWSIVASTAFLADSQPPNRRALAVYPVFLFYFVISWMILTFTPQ
# YWHAB, sequence (P31946 whole entry, looked up): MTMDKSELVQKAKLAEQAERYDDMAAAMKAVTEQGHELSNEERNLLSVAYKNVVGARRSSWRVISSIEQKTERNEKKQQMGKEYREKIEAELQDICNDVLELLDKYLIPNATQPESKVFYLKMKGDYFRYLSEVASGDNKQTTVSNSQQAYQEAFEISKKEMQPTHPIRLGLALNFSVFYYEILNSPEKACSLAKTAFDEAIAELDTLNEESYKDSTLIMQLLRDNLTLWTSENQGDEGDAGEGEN
# YWHAZ (UniProt P63104), sequence (P63104 whole entry, looked up): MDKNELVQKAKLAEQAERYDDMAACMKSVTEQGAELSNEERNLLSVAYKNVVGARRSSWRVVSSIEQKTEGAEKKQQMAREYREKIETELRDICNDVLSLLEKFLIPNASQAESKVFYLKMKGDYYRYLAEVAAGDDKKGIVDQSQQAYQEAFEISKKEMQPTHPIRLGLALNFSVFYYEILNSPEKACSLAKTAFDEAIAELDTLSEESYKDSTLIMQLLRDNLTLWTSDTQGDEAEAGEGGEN
Structure (SMILES),log2 fold change (YAE1),log2 fold change (YBX1 [1]),log2 fold change (YES1),log2 fold change (YIPF4),log2 fold change (YIPF5 isoform 3),log2 fold change (YIPF6),log2 fold change (YLPM1),log2 fold change (YOD1),log2 fold change (YPEL5),log2 fold change (YWHAB),log2 fold change (YWHAQ),log2 fold change (YWHAZ [2]),log2 fold change (YWHAZ [3]),log2 fold change (YY1),log2 fold change (ZADH2),log2 fold change (ZBTB17 isoform 2),log2 fold change (ZBTB21),log2 fold change (ZC3H18),log2 fold change (ZBTB43),log2 fold change (YBX1 [4])
NC1(c2ccc(-c3nc4ccn5c(=O)[nH]nc5c4cc3-c3ccccc3)cc2)CCC1,0.086,0.306,-0.012,-0.01,0.017,-0.024,-0.046,-0.138,-0.026,-0.056,0.007,-0.206,0.066,0.011,0.106,-0.143,0.047,0.032,,
Cn1cc(-c2ccc3nnc(C(F)(F)c4ccc5ncccc5c4)n3n2)cn1,0.043,-0.136,0.008,0.108,0.12,0.032,0.031,0.057,-0.071,-0.037,-0.066,-0.007,-0.045,-0.056,0.107,,-0.009,0.008,-0.054,
O=C1NC(=O)C(c2cnc3ccccn23)=C1c1cn2c3c(cc(F)cc13)CN(C(=O)N1CCCCC1)CC2,-0.02,0.126,0.011,-0.087,0.032,0.01,0.026,-0.079,-0.064,-0.04,-0.095,-0.239,-0.025,-0.013,-0.043,,-0.226,0.03,0.196,
NC(=O)c1cnc(N[C@@H]2CCCC[C@@H]2N)nc1Nc1cccc(-n2nccn2)c1,-0.038,0.048,-0.114,0.091,-0.016,-0.088,-0.034,-0.061,-0.019,-0.05,0.172,-0.186,0.108,-0.037,-0.025,,-0.044,-0.221,0.092,-0.031
O=C1c2ccccc2-c2n[nH]c3cccc1c23,-0.048,-0.051,-0.153,0.033,-0.153,-0.018,0.02,0.012,-0.158,0.001,0.089,0.008,0.045,-0.07,0.03,,0.006,-0.211,-0.161,-0.143
Cc1ccc(-n2nc(C(C)(C)C)cc2NC(=O)Nc2ccc(OCCN3CCOCC3)c3ccccc23)cc1 [doramapimod],-0.033,0.047,0.006,0.005,0.041,-0.036,0,0,0.039,0.022,-0.12,0,0.013,-0.037,-0.013,,0.069,0.052,-0.029,0.082
O=C(Nc1nc2ccccc2n1CCN1CCOCC1)c1cccc([N+](=O)[O-])c1 [IRAK-1-4 Inhibitor I],0.103,-0.117,-0.152,0.093,-0.035,0.029,-0.06,0.019,-0.093,0.127,0.084,0.005,0.105,-0.026,0.036,,0.006,-0.036,-0.043,0.049
CC(C)N(C[C@H]1O[C@@H](n2cnc3c(N)ncnc32)[C@H](O)[C@@H]1O)[C@H]1C[C@@H](CCc2nc3cc(C(C)(C)C)ccc3[nH]2)C1 [pinometostat],0.011,0.053,0.035,-0.031,0.016,0.023,0.003,-0.021,0.068,-0.031,-0.067,-0.035,-0.026,0.02,0,,0.209,0.053,-0.05,-0.093
FC(F)(F)c1ccc(/C=C/c2nc(COc3ccc(CCCCn4ccnn4)cc3)co2)cc1 [mubritinib],-0.062,-0.031,-0.067,0.024,0.012,0.036,-0.038,0.108,-0.202,0.045,0.049,0.11,0.015,-0.055,-0.294 (active),-0.131,0.003,-0.042,,
CC(=O)c1cnc2ccc(-c3cc(Cl)c(O)c(Cl)c3)nc2c1N[C@H]1CC[C@H](CN(C)C)CC1,0.078,0.155,-0.819 (active),-0.197,0.023,0.008,-0.093,-0.04,-0.173,-0.019,0.118,-0.081,0.06,-0.084,-0.131,,-0.42 (active),-0.155,0.008,-0.085
COc1cc(Nc2ncc3c(n2)-c2ccc(Cl)cc2C(c2c(F)cccc2OC)=NC3)ccc1C(=O)O [alisertib],-0.065,-0.066,-0.211,-0.134,-0.009,0.419,0.017,0.19,0.086,0.012,-0.001,-0.041,-0.028,-0.062,0.021,0.136,-0.154,-0.085,,
Cc1nc(Nc2ncc(C(=O)Nc3c(C)cccc3Cl)s2)cc(N2CCN(CCO)CC2)n1 [dasatinib],0.152,0.167,-0.737 (active),0.021,0.055,0.256,-0.062,-0.115,-0.004,0.006,-0.149,-0.094,-0.044,-0.001,0.035,,-0.005,0.038,-0.034,
C[C@@H](N)c1ccc(C(=O)Nc2ccnc3[nH]ccc23)cc1,0.1,0.28,0,-0.089,-0.077,-0.013,-0.037,-0.04,0.163,-0.065,-0.302,0.179,-0.178,-0.071,-0.071,,0.125,-0.103,-0.013,
CN1CCN(CCOc2cc(OC3CCOCC3)c3c(Nc4c(Cl)ccc5c4OCO5)ncnc3c2)CC1 [saracatinib],0.025,-0.027,-0.551 (active),0.072,0.007,-0.023,0,-0.034,0.069,0.014,0.234,-0.076,0.064,0.047,0.005,,-0.149,-0.072,-0.147,
Cc1ccc(NC(=O)c2ccc(CN3CC[C@H](N(C)C)C3)c(C(F)(F)F)c2)cc1Nc1nccc(-c2cncnc2)n1 [bafetinib],0.013,0.146,0.049,-0.045,-0.028,-0.169,0.083,-0.07,0.064,-0.008,-0.035,-0.131,-0.022,-0.044,-0.08,0.07,0.194,0.033,-0.006,
